These results are taken from PMC7862700, “An all-to-all approach to the identification of sequence-specific readers for epigenetic DNA modifications on cytosine”.

What all share (assay): DAPPL (digital affinity profiling via proximity ligation, sequencing); 10 mM Tris-HCl pH 7.5, 50 mM NaCl, 1 mM DTT, 4% glycerol, room temperature, 30 min; GST-TFs on glutathione beads, 16-mer random dsDNA library, 0.1% formaldehyde crosslink after washing; high values mean tight binding
Conditions in all cases: protein: recombinant; tags: N-terminal GST; dsDNA, one strand shown

The target in one assay is T1, ERF (Homo sapiens, UniProt P50548 1-548).
T1 sequence: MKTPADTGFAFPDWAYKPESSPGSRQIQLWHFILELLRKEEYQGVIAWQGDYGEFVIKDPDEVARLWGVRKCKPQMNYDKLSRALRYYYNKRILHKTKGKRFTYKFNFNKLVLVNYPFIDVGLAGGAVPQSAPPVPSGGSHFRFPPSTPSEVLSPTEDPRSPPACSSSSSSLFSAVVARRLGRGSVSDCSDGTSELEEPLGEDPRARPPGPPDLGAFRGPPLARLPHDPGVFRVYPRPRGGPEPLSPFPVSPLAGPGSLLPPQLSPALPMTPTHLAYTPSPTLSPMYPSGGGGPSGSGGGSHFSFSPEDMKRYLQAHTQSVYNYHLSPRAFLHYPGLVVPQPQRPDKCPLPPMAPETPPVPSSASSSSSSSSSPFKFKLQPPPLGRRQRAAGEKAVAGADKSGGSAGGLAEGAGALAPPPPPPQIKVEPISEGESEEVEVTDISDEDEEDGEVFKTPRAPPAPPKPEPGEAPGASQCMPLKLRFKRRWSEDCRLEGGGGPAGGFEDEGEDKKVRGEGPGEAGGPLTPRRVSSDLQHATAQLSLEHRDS
In short, it runs like this: (§1)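 Pools of DNA-barcoded human transcription factors, expressed in yeast as GST fusions on glutathione beads and combined with a tag-only sample, were incubated with 200 nmole of a 16-mer random double-stranded DNA library. Incubation took 30 min at room temperature in Tris/NaCl/DTT/glycerol buffer and was followed by washing, 0.1% formaldehyde crosslinking, proximity ligation (BsaI/T4 ligase, 1 h, 37 °C), PCR amplification and sequencing on an Illumina NextSeq500. Binding signal is the ratio of a hexamer's read frequency for a factor to its frequency for the tag-only sample.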

Another assay addresses T2, ETS2 (Homo sapiens, UniProt P15036 1-469).
T2 sequence: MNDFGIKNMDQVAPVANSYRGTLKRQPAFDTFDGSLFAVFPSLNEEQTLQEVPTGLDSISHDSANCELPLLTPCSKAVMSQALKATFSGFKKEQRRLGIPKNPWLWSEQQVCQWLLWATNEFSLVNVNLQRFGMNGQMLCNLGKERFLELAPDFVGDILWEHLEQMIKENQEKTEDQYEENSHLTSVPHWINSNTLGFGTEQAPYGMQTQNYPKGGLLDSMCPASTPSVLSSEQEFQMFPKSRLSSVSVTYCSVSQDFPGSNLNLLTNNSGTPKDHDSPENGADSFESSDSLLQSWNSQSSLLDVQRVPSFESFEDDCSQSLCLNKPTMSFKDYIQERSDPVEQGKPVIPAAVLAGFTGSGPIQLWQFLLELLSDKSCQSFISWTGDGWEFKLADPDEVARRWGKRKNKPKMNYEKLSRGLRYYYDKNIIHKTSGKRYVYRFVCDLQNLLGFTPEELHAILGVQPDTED
In short, it runs like this: as §1

The target in the next assay is T3, SPDEF (Homo sapiens, UniProt O95238 1-335).
T3 sequence: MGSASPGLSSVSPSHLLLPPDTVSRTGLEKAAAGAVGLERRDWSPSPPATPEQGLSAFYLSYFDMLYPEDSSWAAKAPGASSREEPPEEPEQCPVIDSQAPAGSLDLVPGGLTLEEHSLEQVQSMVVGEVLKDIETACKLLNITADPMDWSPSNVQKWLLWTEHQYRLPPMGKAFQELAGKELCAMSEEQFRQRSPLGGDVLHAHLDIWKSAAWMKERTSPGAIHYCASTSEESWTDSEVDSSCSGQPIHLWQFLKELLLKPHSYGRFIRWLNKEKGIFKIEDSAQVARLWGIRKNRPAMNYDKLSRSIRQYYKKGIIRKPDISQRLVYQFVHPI
In short, it runs like this:
as §1

In the next assay the target is T4, ETV7 (Homo sapiens, UniProt Q9Y603 1-341).
T4 sequence: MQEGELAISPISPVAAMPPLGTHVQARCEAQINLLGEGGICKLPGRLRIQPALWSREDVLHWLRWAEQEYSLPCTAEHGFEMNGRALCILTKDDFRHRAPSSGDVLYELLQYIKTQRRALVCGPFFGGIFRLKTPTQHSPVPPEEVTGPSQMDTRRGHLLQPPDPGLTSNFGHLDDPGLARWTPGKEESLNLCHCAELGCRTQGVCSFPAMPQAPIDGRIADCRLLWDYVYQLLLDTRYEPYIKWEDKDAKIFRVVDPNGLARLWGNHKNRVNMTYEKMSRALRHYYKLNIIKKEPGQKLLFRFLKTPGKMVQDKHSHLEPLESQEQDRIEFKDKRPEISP
In short, it runs like this:
as §1

The next assay concerns the target T5, ELF5 (Homo sapiens, UniProt Q9UKW6-2 1-255).
T5 sequence: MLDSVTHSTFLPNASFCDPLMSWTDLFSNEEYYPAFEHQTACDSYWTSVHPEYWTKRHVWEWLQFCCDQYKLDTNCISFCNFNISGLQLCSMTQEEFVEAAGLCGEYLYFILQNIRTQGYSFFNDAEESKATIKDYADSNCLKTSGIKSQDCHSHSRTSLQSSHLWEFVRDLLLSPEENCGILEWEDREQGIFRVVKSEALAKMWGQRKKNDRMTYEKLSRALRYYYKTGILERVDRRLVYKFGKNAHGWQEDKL
In short, it runs like this:
as §1

A further assay concerns the target T6, ETV3 (Homo sapiens, UniProt P41162-2 1-143).
T6 sequence: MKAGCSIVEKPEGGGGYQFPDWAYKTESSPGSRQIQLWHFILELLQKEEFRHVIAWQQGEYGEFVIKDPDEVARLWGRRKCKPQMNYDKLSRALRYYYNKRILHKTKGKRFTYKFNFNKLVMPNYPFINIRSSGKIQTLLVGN
In short, it runs like this: as §1

Another assay addresses ETV6 (Homo sapiens, UniProt P41212 1-452). In short, it runs like this:
as §1

Chain of ETV6 (P41212 whole entry): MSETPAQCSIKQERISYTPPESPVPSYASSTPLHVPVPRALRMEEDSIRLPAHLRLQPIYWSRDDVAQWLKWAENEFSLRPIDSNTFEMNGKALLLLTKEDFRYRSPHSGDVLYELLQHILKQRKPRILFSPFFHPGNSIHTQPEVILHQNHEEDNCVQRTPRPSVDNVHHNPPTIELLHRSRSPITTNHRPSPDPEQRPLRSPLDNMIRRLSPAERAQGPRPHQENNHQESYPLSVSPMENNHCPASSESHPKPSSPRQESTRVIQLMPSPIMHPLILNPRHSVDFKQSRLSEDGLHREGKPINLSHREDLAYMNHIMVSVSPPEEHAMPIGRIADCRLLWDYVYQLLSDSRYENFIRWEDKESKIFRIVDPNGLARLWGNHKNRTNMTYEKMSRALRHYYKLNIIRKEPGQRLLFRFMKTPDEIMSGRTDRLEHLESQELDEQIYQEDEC

As for TTAGGT, the binding signal in the assay with ERF is 1.19 fold enrichment (6-mer frequency, TF over GST control); with ETS2 it was 1.13 fold enrichment (6-mer frequency, TF over GST control); in the assay with SPDEF it was 1.09 fold enrichment (6-mer frequency, TF over GST control); with ETV7, 1.09 fold enrichment (6-mer frequency, TF over GST control); with ELF5, 1.02 fold enrichment (6-mer frequency, TF over GST control); with ETV3, 1.06 fold enrichment (6-mer frequency, TF over GST control). In the assay with ETV6, the binding signal is 1.16 fold enrichment (6-mer frequency, TF over GST control).

In the case of GTCTAA, the binding signal is 1.12 fold enrichment (6-mer frequency, TF over GST control) with ERF; 1.04 fold enrichment (6-mer frequency, TF over GST control) in the assay with ETS2; 1.05 fold enrichment (6-mer frequency, TF over GST control) with ETV7; 1.03 fold enrichment (6-mer frequency, TF over GST control) with ELF5.

In the case of CTCAGG, the binding signal with ERF is 1.02 fold enrichment (6-mer frequency, TF over GST control); with ETS2, 1.12 fold enrichment (6-mer frequency, TF over GST control); with SPDEF it was 1 fold enrichment (6-mer frequency, TF over GST control); with ELF5, 1.04 fold enrichment (6-mer frequency, TF over GST control); with ETV3, 1.01 fold enrichment (6-mer frequency, TF over GST control); with ETV6, 1.08 fold enrichment (6-mer frequency, TF over GST control).

Take TCGTAC: the binding signal is 1.01 fold enrichment (6-mer frequency, TF over GST control) with ERF; 1.07 fold enrichment (6-mer frequency, TF over GST control) with ETS2; 1.06 fold enrichment (6-mer frequency, TF over GST control) with SPDEF; 1.15 fold enrichment (6-mer frequency, TF over GST control) with ETV7; 1.02 fold enrichment (6-mer frequency, TF over GST control) in the assay with ELF5; 1.02 fold enrichment (6-mer frequency, TF over GST control) with ETV3. The binding signal with ETV6 is 1.08 fold enrichment (6-mer frequency, TF over GST control).

CGCTCG: the binding signal with ERF is 1.2 fold enrichment (6-mer frequency, TF over GST control); in the assay with ETS2 it was 1.1 fold enrichment (6-mer frequency, TF over GST control); with SPDEF, 1.1 fold enrichment (6-mer frequency, TF over GST control); with ELF5, 1.03 fold enrichment (6-mer frequency, TF over GST control); with ETV3, 1.08 fold enrichment (6-mer frequency, TF over GST control); with ETV6, 1.08 fold enrichment (6-mer frequency, TF over GST control).

Consider AGACTT, for which the binding signal in the assay with ERF was 1.02 fold enrichment (6-mer frequency, TF over GST control); with ETS2, 1 fold enrichment (6-mer frequency, TF over GST control); with ETV7, 1.02 fold enrichment (6-mer frequency, TF over GST control); with ELF5, 1.2 fold enrichment (6-mer frequency, TF over GST control); with ETV3, 1.09 fold enrichment (6-mer frequency, TF over GST control); with ETV6, 1.04 fold enrichment (6-mer frequency, TF over GST control).

For the sequence TAAAGC, the binding signal was 1.13 fold enrichment (6-mer frequency, TF over GST control) with ERF; 1.05 fold enrichment (6-mer frequency, TF over GST control) with ETS2; 1.04 fold enrichment (6-mer frequency, TF over GST control) with ETV7; 1.01 fold enrichment (6-mer frequency, TF over GST control) with ELF5; 1.1 fold enrichment (6-mer frequency, TF over GST control) in the assay with ETV3; 1.02 fold enrichment (6-mer frequency, TF over GST control) in the assay with ETV6.

For CAGAAT, the binding signal with ERF was 1 fold enrichment (6-mer frequency, TF over GST control); with SPDEF, 1.06 fold enrichment (6-mer frequency, TF over GST control); with ELF5 it was 1.02 fold enrichment (6-mer frequency, TF over GST control); in the assay with ETV6 it was 1.02 fold enrichment (6-mer frequency, TF over GST control).
